# Source: the supplement of paper PMC6555819
# Tests used:
# Assay in all cases: PBM binding z-score (relative to random genomic background probes); higher = stronger binding; sequences stand for … in GC…GCGATTGACAGCGTAGAATGAAGG
# [1] = system: PPARg:RXRa DBDmut IVT, anti-RXR (DBD mutation: RXRa K156A/R161A, NR concentration 270 nM, RXRa partner concentration 90 nM)
# In short: (§1)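 Ligand-free nuclear receptor dimers were bound for 1 h to custom Agilent 4×180K protein-binding microarrays. Detection used antibodies against each partner (one per run). Binding z-scores rest on regression-normalized fluorescence, with random background probes as the reference.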
# [2] = system: PPARg:RXRa IVT, anti-PPARg (NR concentration 270 nM, RXRa partner concentration 90 nM)
# In short: as §1
# [3] = system: PPARg DBDmut:RXRa IVT, anti-PPARg (DBD mutation: PPARg1 K132A/R137A, NR concentration 270 nM, RXRa partner concentration 90 nM)
# In short: as §1
# [4] = system: PPARg DBDmut IVT, anti-PPARg (DBD mutation: PPARg1 K132A/R137A, NR concentration 270 nM)
# In short: as §1
# [5] = system: PPARg homodimer (NR concentration 180 nM)
# In short: as §1
# [6] = system: PXR:RXRa (NR concentration 270 nM, RXRa partner concentration 90 nM)
# In short: as §1
# [7] = system: PXR homodimer (NR concentration 270 nM)
# In short: as §1
# [8] = system: RARa:RXR (NR concentration 270 nM, RXRa partner concentration 90 nM)
# In short: as §1
# [9] = system: RARa homodimer (NR concentration 270 nM)
# In short: as §1
# [10] = system: RARb:RXRa (NR concentration 270 nM, RXRa partner concentration 90 nM)
# In short: as §1
# [11] = system: RARb homodimer (NR concentration 270 nM)
# In short: as §1
# [12] = system: RARg:RXRa (NR concentration 270 nM, RXRa partner concentration 90 nM)
# In short: as §1
# [13] = system: RARg homodimer (NR concentration 270 nM)
# In short: as §1
# [14] = system: RXRa DBDmut IVT, anti-RXR (DBD mutation: RXRa K156A/R161A, NR concentration 90 nM)
# In short: as §1
# [15] = system: RXRa homodimer (NR concentration 180 nM)
# In short: as §1
# [16] = system: THRa:RXRa (NR concentration 90 nM, RXRa partner concentration 90 nM)
# In short: as §1
# [17] = system: THRa homodimer (NR concentration 90 nM)
# In short: as §1
# [18] = system: VDR homodimer (NR concentration 270 nM)
# In short: as §1
Sequence,PBM binding z-score [1],PBM binding z-score [2],PBM binding z-score [3],PBM binding z-score [4],PBM binding z-score [5],PBM binding z-score [6],PBM binding z-score [7],PBM binding z-score [8],PBM binding z-score [9],PBM binding z-score [10],PBM binding z-score [11],PBM binding z-score [12],PBM binding z-score [13],PBM binding z-score [14],PBM binding z-score [15],PBM binding z-score [16],PBM binding z-score [17],PBM binding z-score [18]
GTACCAAGGTGAATAGGTTGTTGATGAGTAGGCG,1.75,2.2,0.246,0.502,0.999,0.105,0.241,0.634,1.32,1.36,0.824,1.07,0.763,0.247,0.717,1.55,0.782,0.391
ACAGACAAGTGAGTGAAGGTAACTCAGCTGGACG,-0.268,-0.138,0.174,0.39,-0.0501,-0.521,-0.267,-0.183,-0.707,-0.0703,-0.464,-0.0696,0.0663,-0.283,-0.0064,-0.0405,-0.435,-0.445
TCATATAGGTGAACAGGTGAAAGTCCGTAAGTTA,6.52,6.31,1.63,1.36,1.1,1,0.638,1.46,0.907,1.64,1.38,1.52,1.13,1.68,1.75,1.13,0.464,0.153
CCTGCTAGGTCATCGTCAGCTAATCTACAGTATG,4.49,3.59,-0.277,-0.677,0.929,1.45,-0.29,2.39,-0.471,4.03,3.08,4.09,5.07,2.37,3.06,2.92,1.19,0.596
CCGAGTAGGTTATGAGGCATTCAGGCAACGGTGA,2.79,2.1,-0.794,-0.318,0.571,-0.101,-0.42,0.567,-0.00223,0.501,0.133,0.306,0.215,0.178,0.451,0.303,0.0556,0.0236
CCTTACGGGTCAAGCTTATAGCACGGGTGGTACG,2.26,3.48,0.116,-0.188,1.56,2.77,-0.265,3.81,0.95,4.05,2.82,4.93,4.64,1.11,5.08,2.23,-0.294,0.754
TGAATGAGGTTAAAGATTAGGGAACGTGGCGTCG,2,2.99,1.53,0.276,0.705,1.33,0.337,1.98,0.424,1.97,0.481,1.91,1.29,1.09,2.89,2.37,0.417,0.533
TCTCGGAGGAAACGAAGGTCAGAGCTTTCCAGAG,0.867,-0.0763,-1.61,-1.24,0.766,0.848,-0.378,1.7,-0.763,2.03,2.69,1.88,1.53,-0.239,1.5,1.38,-0.547,-0.0279
